In PubChem BioAssay:
Calls of active or inactive are those of the source.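 Rule for the calls: active = compounds giving at least 50% inhibition in the cell-based MKP-3 phosphatase rescue imaging test; inactive = the rest.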

Test system: not listed separately
Assay: Primary imaging screen for DUSP6 inhibitors that restore phospho-Erk in transfected HeLa cells, chemical complementation (AID 609);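 for inhibition: phospho-Erk level distribution per well compared with pooled transfected vehicle control wells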
Conditions: HeLa MKP-3 transfected, phospho-Erk imaging KS statistic; measured here: nuclear pErk red intensity z-score; at 10 µM; stronger effect = higher value; cells stimulated with TPA for 15 min

SMILES | z-score
CCCCCOc1ccccc1C(=O)NCCCC(=O)O | 0.123
Cc1cc(=O)oc(C)c1C(=O)Nc1ccc2nsnc2c1 | 0.697
CCOC(=O)NC1(C(F)(F)F)C(=O)NC(C)=C1C#N (stereo not drawn) | 0.321
CCc1cc(=O)oc2cc(C)c(CN3CCCC3)c(O)c12 | -0.144
Cc1cc(Nc2ccc3ccccc3c2)n2ncnc2n1 | -1.5
O=c1c2c3c(sc2n2cnnc2n1C1CCCCC1)CCC3 | 0.683
Cc1cccc(-n2ncc3c(NCCN4CCOCC4)ncnc32)c1 | -0.89
CCCCOC(=O)CSC1=C(C#N)C(c2ccc3c(c2)OCO3)CC(=O)N1 (stereo not drawn) | -0.175
COC(=O)CSCC(=O)Nc1cc2c(cc1C(C)=O)OCO2 | 1.67
Cc1c(C)[n+](=O)c2c(n1[O-])CCC2 | 0.608
CC1CCN(c2ncnc3c2cnn3Cc2ccc(Cl)cc2)CC1 | 0.724
Cc1cc(=O)oc(C)c1C(=O)n1nc(C)c2c1C[C@@H]1[C@H]2C1(C)C | -1.17
Cc1cc(=O)oc(C)c1C(=O)NC1CC(C)(C)NC(C)(C)C1 | 0.228
O=C(Oc1oc(-c2ccco2)nc1C=Nc1ccccc1)c1ccco1 | -0.418
Cn1c(=O)c2c(nc(NCCCO)n2Cc2cccc(C(F)(F)F)c2)n(C)c1=O | 0.32
Cc1ccc(Oc2nc3c(c(=O)n(Cc4ccccc4F)c(=O)n3C)n2C)cc1 | -0.363
N#Cc1c(N)n(CCOC(=O)c2ccc(Cl)cc2)c2nc3ccccc3nc12 | -0.586
CCCc1nnc(NC(=O)Nc2ccccc2OC)s1 | -0.528
O=C(C1=C(O)C(=O)N(CCCN2CCOCC2)C1c1ccccn1)c1cc2ccccc2o1 (stereo not drawn) | -0.11
COc1ccc(CCn2c(=N)c(C(=O)NCc3ccco3)cc3c(=O)n4ccccc4nc32)cc1OC | 0.299

SMILES | z-score
O=C(c1ccccc1)n1c(=S)nc2ccccn21 | 0.415
CCc1nc2n[nH]c(N)c2c2c1CCCC2 | -1.94
O=c1c2ccccc2ncn1Cc1ccco1 | 0.938
O=C(O)c1cc2sccc2s1 | -0.912
CC(C)c1[nH]c(=O)c(C#N)c2c1CSC(C)(C)C2 | -0.0562
CC1(C)Cc2c(c(N3CCOCC3)nc3snc(Br)c23)CO1 | -2.36
COc1ccc(C2C(C#N)=C(N)Oc3cc(C)n(CCN4CCOCC4)c(=O)c32)cc1OC (stereo not drawn) | -1.48
Cc1ccc(N2C(=O)CC3(CC4C=CC3C4)C2=O)cc1 (stereo not drawn) | -0.765
CCCc1cc(NCCN2CCOCC2)n2c(nc3ccccc32)c1C#N | 0.164
CCN(CC)CCCN1C(=O)C(=O)/C(=C(/O)c2ccc(OC)cc2)C1c1ccco1 (stereo not drawn) | 0.462
Cc1ccc(-n2ncc3c(NCCCOC(C)C)ncnc32)c(C)c1 | -0.077
O=C(COc1ccc(-c2nnc(N3CCCCC3)c3ccccc23)cc1)N1CCCCC1 | 1.13
CC(C(=O)N(C)C)N(C#N)c1nc(N(C)C)nc(N(C)C)n1 (stereo not drawn) | 0.8
CC(C(=O)NC(=O)NCc1ccccc1)N1C(=O)c2ccccc2C1=O (stereo not drawn) | -0.687
CCN(CC)CCN1C(=O)c2ccccc2NC1c1cc(OC)c(OC)c(OC)c1 (stereo not drawn) | 1.11
O=C(NCc1ccccc1)/C(=N\O)c1ccccc1 | 0.627
Cn1ncc2nc[nH]c(=O)c21 | 1.26
Clc1ccc(-n2ncc3c(NCc4ccco4)ncnc32)cc1 | 0.00112
COC(=O)c1ccc(Cn2c(O)c(N=O)c3ccccc32)o1 | -1.72

Molecular target: Dual specificity protein phosphatase 6 (Homo sapiens) (UniProt Q16828)
Assay: as above
Conditions: HeLa MKP-3 transfected, phospho-Erk imaging KS statistic; at 10 µM; stronger effect = higher value; cells stimulated with TPA for 15 min

Sequence of Dual specificity protein phosphatase 6 (Homo sapiens) (Q16828 whole entry, looked up): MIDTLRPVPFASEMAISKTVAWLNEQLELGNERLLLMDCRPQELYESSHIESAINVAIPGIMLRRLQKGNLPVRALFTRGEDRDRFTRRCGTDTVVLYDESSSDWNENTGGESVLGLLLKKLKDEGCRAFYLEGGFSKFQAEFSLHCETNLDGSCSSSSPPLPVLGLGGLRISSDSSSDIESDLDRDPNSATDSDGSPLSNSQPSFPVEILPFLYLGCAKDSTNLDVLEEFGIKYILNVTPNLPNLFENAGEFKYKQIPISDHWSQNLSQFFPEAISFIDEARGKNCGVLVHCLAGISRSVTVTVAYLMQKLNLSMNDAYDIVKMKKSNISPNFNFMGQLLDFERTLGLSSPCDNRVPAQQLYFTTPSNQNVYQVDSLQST

SMILES | inhibition
CCCCCOc1ccccc1C(=O)NCCCC(=O)O | 19.4% (inactive)
Cc1cc(=O)oc(C)c1C(=O)Nc1ccc2nsnc2c1 | 5.95% (inactive)
CCOC(=O)NC1(C(F)(F)F)C(=O)NC(C)=C1C#N (stereo not drawn) | 3.42% (inactive)
CCc1cc(=O)oc2cc(C)c(CN3CCCC3)c(O)c12 | -2.29% (inactive)
Cc1cc(Nc2ccc3ccccc3c2)n2ncnc2n1 | 3.97% (inactive)
O=c1c2c3c(sc2n2cnnc2n1C1CCCCC1)CCC3 | -2.59% (inactive)
Cc1cccc(-n2ncc3c(NCCN4CCOCC4)ncnc32)c1 | -2.59% (inactive)
CCCCOC(=O)CSC1=C(C#N)C(c2ccc3c(c2)OCO3)CC(=O)N1 (stereo not drawn) | 8.31% (inactive)
COC(=O)CSCC(=O)Nc1cc2c(cc1C(C)=O)OCO2 | -4.78% (inactive)
Cc1c(C)[n+](=O)c2c(n1[O-])CCC2 | 13.9% (inactive)
CC1CCN(c2ncnc3c2cnn3Cc2ccc(Cl)cc2)CC1 | 13.9% (inactive)
Cc1cc(=O)oc(C)c1C(=O)n1nc(C)c2c1C[C@@H]1[C@H]2C1(C)C | 15.9% (inactive)
Cc1cc(=O)oc(C)c1C(=O)NC1CC(C)(C)NC(C)(C)C1 | -10.1% (inactive)
O=C(Oc1oc(-c2ccco2)nc1C=Nc1ccccc1)c1ccco1 | 22.1% (inactive)
Cn1c(=O)c2c(nc(NCCCO)n2Cc2cccc(C(F)(F)F)c2)n(C)c1=O | -5.95% (inactive)
Cc1ccc(Oc2nc3c(c(=O)n(Cc4ccccc4F)c(=O)n3C)n2C)cc1 | 19.8% (inactive)
N#Cc1c(N)n(CCOC(=O)c2ccc(Cl)cc2)c2nc3ccccc3nc12 | -2.47% (inactive)
CCCc1nnc(NC(=O)Nc2ccccc2OC)s1 | 42.6% (inactive)
O=C(C1=C(O)C(=O)N(CCCN2CCOCC2)C1c1ccccn1)c1cc2ccccc2o1 (stereo not drawn) | 12.7% (inactive)
COc1ccc(CCn2c(=N)c(C(=O)NCc3ccco3)cc3c(=O)n4ccccc4nc32)cc1OC | 14.4% (inactive)

SMILES | inhibition
O=C(c1ccccc1)n1c(=S)nc2ccccn21 | 7.21% (inactive)
CCc1nc2n[nH]c(N)c2c2c1CCCC2 | 5.42% (inactive)
O=c1c2ccccc2ncn1Cc1ccco1 | -15.1% (inactive)
O=C(O)c1cc2sccc2s1 | -6.48% (inactive)
CC(C)c1[nH]c(=O)c(C#N)c2c1CSC(C)(C)C2 | 5.35% (inactive)
CC1(C)Cc2c(c(N3CCOCC3)nc3snc(Br)c23)CO1 | 5.42% (inactive)
COc1ccc(C2C(C#N)=C(N)Oc3cc(C)n(CCN4CCOCC4)c(=O)c32)cc1OC (stereo not drawn) | -10.1% (inactive)
Cc1ccc(N2C(=O)CC3(CC4C=CC3C4)C2=O)cc1 (stereo not drawn) | -2.09% (inactive)
CCCc1cc(NCCN2CCOCC2)n2c(nc3ccccc32)c1C#N | 1.98% (inactive)
CCN(CC)CCCN1C(=O)C(=O)/C(=C(/O)c2ccc(OC)cc2)C1c1ccco1 (stereo not drawn) | -0.233% (inactive)
Cc1ccc(-n2ncc3c(NCCCOC(C)C)ncnc32)c(C)c1 | 1.42% (inactive)
O=C(COc1ccc(-c2nnc(N3CCCCC3)c3ccccc23)cc1)N1CCCCC1 | 5.65% (inactive)
CC(C(=O)N(C)C)N(C#N)c1nc(N(C)C)nc(N(C)C)n1 (stereo not drawn) | 7.21% (inactive)
CC(C(=O)NC(=O)NCc1ccccc1)N1C(=O)c2ccccc2C1=O (stereo not drawn) | -11.4% (inactive)
CCN(CC)CCN1C(=O)c2ccccc2NC1c1cc(OC)c(OC)c(OC)c1 (stereo not drawn) | 3.49% (inactive)
O=C(NCc1ccccc1)/C(=N\O)c1ccccc1 | -1.98% (inactive)
Cn1ncc2nc[nH]c(=O)c21 | 5.95% (inactive)
Clc1ccc(-n2ncc3c(NCc4ccco4)ncnc32)cc1 | 19.4% (inactive)
COC(=O)c1ccc(Cn2c(O)c(N=O)c3ccccc32)o1 | 7.42% (inactive)
